ChEMBL document CHEMBL3988442, “University of Dundee, Small-Polar-MMV Screening Library” (2021)
The campaign covered roughly 48,000 compounds. About 13,000 (27%) showed an effect of 50% or more. The list shows a part of the results.

System: Wolbachia pipientis
Assay: Anti-Wolbachia Cell-Based Screen
Type: functional
Set-up: scale not given: in the data most compounds retested in dose-response had high values
Conditions: 5 µM

SMILES	Percent Effect
COCc1cc(N2CCOCC2)n2nccc2n1	9.055%
CCOc1cccc(NC(=O)c2cc(C)on2)n1	91.67%
CC(CNC(=O)c1cccnc1Oc1cccnc1)N(C)C (stereo unspecified)	-15.37%
COCC1c2nnn(CC3CC3)c2CCN1C(=O)Cc1cccs1 (stereo unspecified)	9.028%
c1cncc(N2CCOC3(CCCN(c4nncs4)C3)C2)c1 (stereo unspecified)	-20.57%
Cc1nc(NC(=O)N(C)Cc2ccoc2)nn1C	-1.976%
O=C(O)C(F)(F)F.O=C1CC[C@H]2[C@H](CCN2C(=O)C2CCOCC2)N1Cc1ccncc1	25.13%
CC(NC(=O)CCn1cccn1)c1cccs1 (stereo unspecified)	-33.21%
CN1CC(=O)N(c2ccccc2)CC12CCN(CC1CC1)C2.O=C(O)C(F)(F)F.O=C(O)C(F)(F)F (stereo unspecified)	-12.9%
CC(C)c1nccn1-c1cncc(C2CCCN2Cc2cccnc2)n1 (stereo unspecified)	151.3%
COc1ccc(CNC2CCCN(Cc3noc(C)n3)C2)cc1F (stereo unspecified)	-5.655%
OCCC1CN(c2ncnc3[nH]cnc23)CCN1Cc1ccccc1F (stereo unspecified)	-3.014%
CCc1ncc(C(=O)N2CC(Oc3ccccc3Cl)C2)cn1	4.007%
Cc1csc(CNc2cnn(CC(C)C)c2)n1	-6.579%
CC(C)N1CCC(Nc2ccn(Cc3ccccn3)n2)C1=O (stereo unspecified)	7.705%
Cn1ccnc1SCCNC(=O)Cn1cnc2ccccc2c1=O	4.017%
CC(C)NC(=O)N1CCC2(CC1)Cc1ccccc1CN(C)C2=O	105%
CCS(=O)(=O)N1Cc2c(Cn3cccc3)nn(C(C)C)c2C1	3.857%
CCc1cnc(C)nc1NCc1cnc2c(c1)CCC2	83.93%
COCC(=O)Nc1cnc(N2CCN(c3ccccc3)CC2)nc1	-8.386%
CC1(C(=O)N2CCSCC2)CNCCO1 (stereo unspecified)	81.85%
CC(C)Cc1cc(CNC(=O)C2CCCN(Cc3ccco3)C2)no1 (stereo unspecified)	-2.049%
CCC(=O)N1CCC(c2nc(N3CCOCC3)ncc2S(C)(=O)=O)CC1	98.3%
CSc1nccn1-c1cccc(C(=O)NCc2nnc(C)n2C)c1	4.938%

SMILES	Percent Effect
COc1ccc(C(=O)N2CC[C@](C)(O)[C@H](C)C2)cc1N1CCOCC1	0.3479%
COC(C)c1nc(CN2CCNCC2)cs1 (stereo unspecified)	8.778%
CC(c1nc(C(C)(C)C)no1)N1CCN(c2ccc(C#N)cn2)CC1 (stereo unspecified)	105.6%
CC1CCN(C)c2ccccc2N1C(=O)c1ccn(C)c(=O)c1 (stereo unspecified)	-9.489%
O=C(NCc1ccc(Cl)s1)c1ccc(N2CCOC2=O)cc1	-4.831%
Cn1ccc2c(ccn2CC(=O)Nc2ccc(Br)cc2)c1=O	150.6%
CS(=O)(=O)N1C[C@H]2CCCN(Cc3cccs3)[C@H]2C1.O=C(O)C(F)(F)F	3.048%
COc1ccccc1-c1ccc(C2CCCN(C(C)=O)C2)nc1 (stereo unspecified)	120.7%
CCNC(=O)NC(=O)CNC1(c2noc(C)n2)CCCC1	91.61%
CN(Cc1ccco1)Cc1ccccc1CNC(=O)c1csnn1	-8.686%
COCCNC(=O)CSCc1nc(O)c2cc(C(C)C)sc2n1	-3.697%
CN1CCN(C(=O)c2ccc(=O)n(C)c2)Cc2ccccc21	-3.616%
CNC(=O)c1ccc(C(=O)N2CCCC(n3ccnc3C)C2)cn1 (stereo unspecified)	94.35%
CNc1cncc(C2CCCN2C(=O)Cn2ccnc2C)n1 (stereo unspecified)	100.6%
CC(C)(N)c1cn([C@@H]2c3ccccc3C3(CCNCC3)[C@H]2O)nn1	-37.53%
CCN(CCCNC(=O)c1cc2cccc(F)c2o1)S(C)(=O)=O	13.88%
Cc1ccc(C(=O)N2CCN(CCc3cccs3)CC2)c(=O)[nH]1	4.078%
CCc1noc(CS(=O)(=O)C(C)c2nc(C3CC3)no2)n1 (stereo unspecified)	-17.73%
Cc1cc(CN2CCC(C3CCN(CCc4ccccc4)CC3)C2)[nH]n1 (stereo unspecified)	-2.584%
CC(C)(C)n1c(NC(=O)CNC(=O)NC2CC2)nc2ccccc21	-6.693%
Cc1nnc(N2CC[C@@H](OCC3CC3)[C@@H](Cc3ccccc3)C2)s1.O=C(O)C(F)(F)F	4.615%
CN(C)C(=O)c1ccccc1NCCCOc1cccc(C#N)c1	-15.07%
CCCN(C1CCc2ccccc2C1)S(C)(=O)=O (stereo unspecified)	-12.4%
O=C(O)C(F)(F)F.O=S(=O)(C1CC1)N1CCC2(CC1)CN(Cc1nccs1)CCO2	4.912%

SMILES	Percent Effect
CN(C)CC(=O)N1CCO[C@@H]2CC(COCc3ccncc3)C[C@H]21 (stereo partly specified)	100.6%
COc1cc(C(=O)N2CCCC2CC(=O)c2cnn(C)c2)ccc1F (stereo unspecified)	-15.51%
O=C(C1CCCO1)N1CCC(n2cc(-c3ccc(F)cc3)nn2)CC1 (stereo unspecified)	-2.259%
COc1ccc(CCNC(=O)N2CCN(C)[C@@H]3CS(=O)(=O)C[C@@H]32)cc1	3.976%
Cc1cn2c(n1)CCC(NC(=O)c1ccc(OCC3CC3)nc1)C2 (stereo unspecified)	-16.45%
CNCC(=O)N1CCCC1c1cncc(Oc2ccc(F)cc2)n1.Cl (stereo unspecified)	105.9%
Cc1cc(-c2cnc(N3CCOCC3)nc2-c2ccc(C)s2)on1	90.53%
O=C(COCC1CC1)Nc1cc(S(=O)(=O)NC2CC2)ccc1F	1.35%
CCC(CC)c1cc(CNC(=O)N2CCC[C@@H]2CO)on1	-2.754%
c1ccc2c(NCC3(N4CCOCC4)CCSC3)ncnc2c1 (stereo unspecified)	-37.37%
Cc1ccc(CN(Cc2ccccn2)C(=O)C2CCCCCN2C)s1 (stereo unspecified)	-49.91%
CS(=O)(=O)N1C[C@H]2CCC[C@@]2(COCC2CCOCC2)C1	-10.38%
Oc1cccc(-c2cc(C3CCN(Cc4cncnc4)C3)ccn2)c1 (stereo unspecified)	-2.47%
Cn1ccnc1CN(CCO)C(=O)c1nc2ccccc2s1	-11.45%
CCS(=O)(=O)CC(=O)NCC1(c2c(F)cccc2F)CCCC1	-2.417%
Cc1ccc(-c2ccnc(NC(C)c3n[nH]c(=O)[nH]3)n2)c(C)n1 (stereo unspecified)	6.558%
CC(=O)N(Cc1ncc(C(C)C)o1)C1CCN(Cc2ncc[nH]2)C1 (stereo unspecified)	11.04%
O=C(O)C(F)(F)F.O=C(O)C(F)(F)F.c1csc(CN2Cc3[nH]nc(COCC4CC4)c3C2)c1	-16.32%
CC(Cn1cccn1)NCc1csc(-c2ccc3c(c2)OCO3)n1 (stereo unspecified)	-1.421%
CCC(=O)Nc1cccc(C(=O)NCCC2=CSC3=NCCCN23)c1	108.7%
CN(C)c1ccc(CCCNC(=O)NCC(O)c2cccs2)cc1 (stereo unspecified)	15.76%
COc1c(CNCc2ccc(CN(C)C)cc2)c(C(C)C)nn1C	-2.323%
Cc1nc(CN2CCCC(N(C)Cc3nnsc3Cl)C2)no1 (stereo unspecified)	-2.376%
Cc1ccc(C(C(=O)NCCc2nc(C)cc(C)n2)N(C)C)cc1 (stereo unspecified)	11.55%

SMILES	Percent Effect
Cc1oncc1C(=O)N1CCc2ncnc(-c3cnn(C)c3)c2CC1.O=C(O)C(F)(F)F	102.6%
CCN(CC(C)C#N)C(=O)CNc1cc(Cl)ccc1C(N)=O (stereo unspecified)	109.4%
CCn1cnnc1CCNC(=O)C1COc2ccc(OC)cc2C1 (stereo unspecified)	0.6591%
CC(C)CN1CC(C(=O)NCCc2c[nH]cn2)CC1=O (stereo unspecified)	10.41%
O=C(Nc1cccnc1)C1Cc2nc(-c3ccsc3)sc2N1CC1CC1.O=C(O)C(F)(F)F (stereo unspecified)	52.78%
CCCN1CCN(C(=O)c2cccnc2-n2cncn2)CC1	5.341%
CC(C(=O)N1CCC(c2[nH]ncc2-c2ccccc2)CC1)n1cncn1 (stereo unspecified)	96.41%
O=C(NC[C@H]1OC[C@@H](NC2CCCCC2)[C@@H]1O)Nc1ccccc1	2.791%
CCc1nonc1NC(=O)C(C)Oc1ccccc1F (stereo unspecified)	-3.063%
Cc1cc(NC(=O)N2CCOC(C(N)=O)C2)ccc1Br (stereo unspecified)	158.4%
COc1ccccc1CCc1nc(CC2CCN(C)CC2)no1	0.6251%
O=C(C1CC=CC1)N1Cc2nccn2CC(CN2CCCC2)C1 (stereo unspecified)	16.54%
Cc1n[nH]c(SCCNC2CCN(c3nc4ccccc4s3)CC2)n1	-0.1074%
Cc1nnc(SC2CCN(c3sccc3C#N)C2=O)[nH]1 (stereo unspecified)	106.7%
Cc1ccc(N2CC[C@H]3O[C@@H](C(=O)NCc4ccco4)CC[C@H]32)nn1.O=C(O)C(F)(F)F	17.63%
Cc1nc(COC[C@@]23CCC[C@@H]2CN(Cc2cnn(C)c2)C3)cs1	93.55%
COC(=O)CCNC(=O)c1nnn(-c2ccc(F)cc2)c1C1CC1	1.406%
COc1ccc(C(CO)NC(=O)Nc2cccnc2)cc1 (stereo unspecified)	-17.84%
COC(=O)c1ccc(CNC(=O)CN2C[C@@H](NC(C)=O)[C@H](C(C)C)C2)o1	2.567%
c1cc(C[C@H]2[C@H](N3CCOCC3)CCN2Cc2ccoc2)ccn1	0.9808%
CCC1CN(C(=O)c2ccccc2N2CCOCC2)CCN1C(C)C (stereo unspecified)	8.112%
CN(C)CCn1ccc2cc(NC(=O)NCc3ncnn3C)ccc21	9.223%
CN(C)[C@@H]1CCN(C(=O)C2CCOCC2)[C@H]1Cc1ccncc1.O=C(O)C(F)(F)F.O=C(O)C(F)(F)F	-5.936%
O=C(c1cccnc1SCc1ccccc1)N1CCOCC1	174.3%
